# Assay outcomes as filed in PubChem BioAssay.
# An excerpt weighted towards active compounds, which were near 20% of everything screened.
# Pf growth 48h = P. falciparum growth inhibition at 48 hours (one generation) | AID 504832 | Potency, µM (series often up to 28.7 µM), for inactives: top-dose activity change, negative = inhibition, usual class: inhibitors | hit rate 5.9% among 310,000 | P. falciparum luciferase growth in erythrocytes, 48 h; further: potency means the concentration at half of the fitted maximal effect; on the % scale 0 is the no-effect control and ±100 the full control effect
#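 Compounds are pin-transferred into medium, infected erythrocytes (2% hematocrit, 0.1% parasitemia final) are added, and plates sit one parasite generation at 37 C in 5% CO2. Detection reagent is then added and luminescence measured.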
# Shiga toxin inh = Shiga toxin inhibition. Vero cells, Shiga toxin protein synthesis inhibition reporter. inhibition, % at 38.7 µM. hit rate 9.2% among 290,000. AID 2315; in the data active means inhibition mostly above about 28%, no sharp cut-off; inactive means mostly below about 43%; further: 0% is about no effect
# CHX counter = counter-screen hit for Shiga toxin inhibitors, cycloheximide; AID 2314; cell reporter, cycloheximide protein synthesis inhibition counterscreen; hit rate 12% among 300,000; max response, %; in the data active means max response mostly above about 13%, no sharp cut-off; inactive means mostly below about 14%; further: read at 38.3 µM for the half of the compounds with a filed dose; 0% is about no effect
# Pf growth 96h = P. falciparum growth inhibition at 96 hour, primary screen for plastid delayed-death inhibitors. hit rate 6.9% among 320,000. P. falciparum luciferase reporter growth, 96 h. AID 504834. Potency, µM (titrated, usually from 28.7 µM), inactives show at the top dose activity change, negative = inhibition, most hits filed as inhibitors; further: potency means the concentration at half of the fitted maximal effect; on the % scale 0 is the no-effect control and ±100 the full control effect
#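 Compounds incubated with erythrocytes infected by luciferase-expressing P. falciparum (2% hematocrit, 0.05% parasitemia final) for 96 hours, 37 C in 5% CO2. Growth inhibition scored as decreased luciferase luminescence.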
# HCMV inh = inhibitors of human cytomegalovirus. AID 1259415. activity change, negative = inhibition, % at 57.5 µM. HFF cells, HCMV-luciferase reporter, 72 h; stronger effect = lower value. hit rate 4.5% among 410,000; in the data active means activity change below about -60%; inconclusive means no clear call, values can overlap the other calls; inactive means above about -39%; further: on the % scale 0 is the no-effect control and ±100 the full control effect
#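 Screen run at 2 compound doses on HFFs infected with reporter HCMV, MOI 1 PFU/cell. Luciferase activity from cell lysates at 72 h post infection gave inhibition relative to buffer-only and Salinomycin wells.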
# * marks the source's active call; other numbers are inactive results; u = inconclusive; x = not tested or not shown; + = active, no number. Unless noted, the call rests on the fitted dose curve; in most records, active means well fitted inhibition curve with a large enough effect; inconclusive means small, poorly fitted or top-dose-only effect, or another doubt; inactive means no such curve, though single readings can be large or run the other way.
SMILES,Pf growth 48h,Shiga toxin inh,CHX counter,Pf growth 96h,HCMV inh
Cc1ccc(-c2ccc(NC(=O)C3C4C=CC(C4)C3C(=O)O)cc2)o1 (stereo not given),x,62.2*,46.4*,175.9%,43.4
Cc1ccc(C)c(Cn2c(=O)n(CCCCC(=O)NCc3ccc4c(c3)OCO4)c(=O)c3ccccc32)c1,x,x,x,x,3.9
CCc1ccccc1-n1ncc(C(=O)Nc2ccccc2OC)c1C,11.7µM*,22.0,0.8,13.1µM*,-17.8
CCOc1cccc(CN2CCC(Oc3ccc(C(=O)NCc4ccccn4)cc3)CC2)c1,u,-11.8,2.7,u,-7.2
O=C(CCC(=O)Nc1ccccc1)NNS(=O)(=O)c1ccc(Cl)cc1,2.0%,-8.1,0.8,-11.3%,2.3
COc1cccc(NC(=O)C(=O)N/N=C/c2ccc3c(c2)OCO3)c1,0.2%,56.0,26.4*,10.4µM*,13.3
Cc1cccc(NC(=S)N/N=C/c2ccc3c(c2)OCO3)c1,20.1%,+,49.2*,-18.1%,7.4
CC(C)C[C@H]1COc2c(Cl)cccc2S(=O)(=O)N1,x,x,x,x,-16.3
COc1ccc(NC(C)C(=O)Nc2cc(C(F)(F)F)ccc2N2CCOCC2)c(OC)c1 (stereo not given),0.117µM*,14.8,1.7,0.0465µM*,-13.7
COC(=O)c1ccc(NC(=O)CN2C(=O)CSC2=O)cc1,13.5%,17.2,15.5*,x,-9.1
COc1cccc(NC(=O)CCN2C(=O)C3CC=CCC3C2=O)c1 (stereo not given),105.9%,73.3*,49.2*,u,40.6
CC(=O)c1cccc(NC(=S)NC2CC2)c1,-0.3%,-10.4,-3.3,u,-35.6
O=C(COc1cccc(C(F)(F)F)c1)NCC(c1ccco1)N1CCCCC1 (stereo not given),14.7µM*,x,x,u,-7.8
Cn1c(-c2cc3ccccc3oc2=O)nc2ccccc21,96.8%,103.6*,40.4*,150.4%,92.2
COc1ccc(C(=O)N/N=C/c2ccc(OC)c(CN3CCc4cc(OC)c(OC)cc4C3C)c2)cc1 (stereo not given),9.28µM*,1.5,7.6,-34.0%,69.6
CN(Cc1cccc2cnccc12)C(=O)CCc1nnc(CCc2ccccc2)o1,u,47.2*,36.6*,u,u
COc1ccccc1C(=O)NCC(c1ccco1)N1CCc2ccccc21 (stereo not given),10.4µM*,x,x,5.22µM*,-16.1
Cc1cc(Cl)ccc1Nc1ncccc1C(N)=O,208.3%,69.3*,68.9*,195.0%,21.7
COc1ccc(C2CC(=O)Nc3c2c(=O)nc2c(C)cccn32)cc1 (stereo not given),x,x,x,x,-7.4
CCCc1[nH]nc2c1C(c1ccc(OCCN3CCOCC3)c(OC)c1)C(C#N)=C(N)O2 (stereo not given),27.9%,54.2*,49.3*,-6.2%,-7.8
Cc1cc(C)n(Cc2nc3ccccc3n2C)n1,0.0%,11.3,-1.6,-0.5%,35.7
CC(=O)Nc1ccc(CN2C(=O)C(C)(C)ON=C2c2ccc(NC(C)=O)cc2)cc1,x,x,x,x,-6.4
FC(F)(F)c1cc(-c2ccc(Cl)cc2)nc(NCc2cccnc2)n1,3.7µM*,-24.7,-4.4,x,-27.0
CSC1=NC2(CCN(C(=O)NC3CCCCC3)CC2)N=C1c1ccc(C(C)(C)C)cc1,x,x,x,x,-0.5
O=C(Cc1ccccc1)N1CCCC(c2nc(-c3cccs3)no2)C1 (stereo not given),-2.5%,-1.2,-2.3,u,-17.3
SMILES,Pf growth 48h,Shiga toxin inh,CHX counter,Pf growth 96h,HCMV inh
Cc1cc(=O)n2[nH]c(-c3ccc(C(C)(C)C)cc3)cc2n1,2.94µM*,19.8,11.7,4.65µM*,-63.3*
CC1=C(c2ccc(F)cc2)S(=O)(=O)N=C1N1CCC(C(=O)NCCc2ccco2)CC1,x,x,x,x,-5.1
O=C(CSc1ncccc1-c1nc2ccccc2[nH]1)NC1CC1,3.7%,15.3,10.2,7.6%,45.7
O=C1C2C3c4ccccc4C(c4ccccc43)C2C(=O)N1c1nc(-c2ccccc2)cs1 (stereo not given),-4.9%,-14.6,-2.4,6.7%,-26.4
Cc1cc(C)c(S(=O)(=O)Nc2cnc3ccccc3c2)c(C)c1,-0.8%,19.2,-5.3,20.4%,-1.6
Cc1csc(-c2nc3ccccc3n2C(C)c2nc3ccccc3[nH]2)c1 (stereo not given),x,x,x,x,12.6
CCc1nn(C(C)C(=O)NCc2cccc(OC)c2)c(=O)c2cc3occc3n12 (stereo not given),11.7%,0.9,2.5,u,-6.5
CCOC(=O)C1CCN(C(=O)Nc2ccc(OC(F)(F)F)cc2)CC1,71.5%,63.2,34.0*,79.8%,43.6
CCOC(=O)C1CCN(C(=O)c2nn(-c3ccc(OC)cc3)c(=O)c3c2c2ccccc2n3C)CC1,x,x,x,x,11.1
Cc1ccc(NC(=O)c2nnn(-c3cccc(C(F)(F)F)c3)c2N)cc1,21.6%,54.3,-1.6,11.7µM*,-28.0
CCOC(=O)Cc1csc(SCC(=O)NC2CCC(C)CC2)n1 (stereo not given),6.3%,x,x,33.6%,-13.3
CCC(C)[C@@H](C(=O)Nc1ccc2c(c1)OCO2)N1Cc2ccccc2C1=O (stereo not given in full),x,15.6,12.8,u,35.3
